According to PubChem BioAssay (NCI):
This is part of a sample that, as a whole, favours compounds with a hit. Of some 79,000 tested, about 15% had one in any assay. Active and inactive are the calls of the source. Cut-off read from the data, not from the text of the source: active = growth inhibition above about 70%; inactive = the rest.

Assay: NCI Yeast Anticancer Drug Screen. Data for the sgs1 mgt1 strain (AID 161);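 note: 0% = growth of cultures given vehicle only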
Conditions: S. cerevisiae sgs1 mgt1 strain, at 5.0 µM (retest, dose inferred, filed as 0.5), stronger effect = higher value
Summary of the method: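 Read-out: growth inhibition vs vehicle controls. Cells: mutant yeast strain deficient in DNA damage repair.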

| Compound | growth inhibition |
| --- | --- |
| Clc1ccc(-c2nc3ccc(Cl)cc3[nH]2)cc1 | -5% (inactive) |
| O=C1c2ccccc2NC(=O)C2C1C(c1ccccc1)CC2(O)c1ccccc1 (stereo unspecified) | 16% (inactive) |
| COc1ccc(CC2C(=O)NC(C)C(=O)N(C)C3Cc4ccc(cc4)Oc4cc(ccc4O)CC(C(=O)NC(C)C(=O)NC(C)C(=O)N2C)N(C)C3=O)cc1 (stereo unspecified) | 25% (inactive) |
| O=C1c2cccnc2-c2nccc3c2c1nc1cc(Br)ccc13 | 94% (active) |
| CCN(C(=O)O)c1ccc(/C=C/c2ccnc3ccccc23)cc1 | 5% (inactive) |
| O=C(/C=C/c1cccc(Cl)c1)c1ccccc1 | 7% (inactive) |
| O.O.O=C(O)C(O)C(O)C(OC1OC(CO)C(O)C(O)C1O)C(O)CO.O=C(O)C(O)C(O)C(OC1OC(CO)C(O)C(O)C1O)C(O)CO.[NH-]C1CCCCC1[NH-].[Pt+2] (stereo unspecified) | 0% (inactive) |
| O=C(N=c1sc2ccccc2s1)N=c1sc2ccccc2s1 | 14% (inactive) |
| Cc1ccsc1/C=N/Nc1ccc2ccccc2n1 | 44% (inactive) |
| CC(C)(C)C1=NC(=S)SC2=NC(=O)C3(NN21)c1ccccc1-c1ccccc13 | 5% (inactive) |
| COC(=O)c1ccc(OC)cc1 | -1% (inactive) |
| Cc1ccc(/C=C2\CN(C)CC3=C2NC(=S)NC3c2ccc(C)cc2)cc1 (stereo unspecified) | -31% (inactive) |
| O=C1NC(=O)/C(=C/C=C/c2ccccc2)S1 | 25% (inactive) |
| Nc1ccc(Cc2ccc(N)cc2[N+](=O)[O-])c([N+](=O)[O-])c1 | 6% (inactive) |
| COc1ccccc1/C=C\C(=O)c1ccccc1 | 2% (inactive) |
| NNC(=S)NN/C=C(\C=Nc1ccccc1)[N+](=O)[O-] | 7% (inactive) |
